Compound activity: PubChem, Zoeller Lab, School of Medicine, Boston University
Shown is part of a subset that was picked to be rich in hits.
PL biosyn Enam = animal cell phospholipid biosynthesis inhibition, Enamine screen. AID 1347385. 0.4% of 20,000 active. calls only at 10 µM. ZR-82 CHO cells, pyrene fatty acid UV survival, CellTiter Blue; peroxisome-deficient CHO-K1 mutant line; plus DGAT-1, DGAT-2 and ACAT inhibitors;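 active = cell survival signal 2 SD away from solvent-only control wells, confirmed on one or two retests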;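 also: 3 h compound exposure then viability read about one day after UV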
The depositor's hits bear a star; i = inactive; + = active, no number.

SMILES	PL biosyn Enam
Clc1ccc(NN=C2c3ccccc3-c3ccccc32)cc1Cl	i
O=c1cc2[nH]c3ccccc3n2c2cc(F)ccc12	i
O=[N+]([O-])c1cc(S(=O)(=O)N/N=C2\CCc3ccccc32)ccc1Cl	i
O=C(OCC(=O)N1N=C2/C(=C/c3cccs3)CCCC2C1c1cccs1)C1CC2CCCC(C1)C2=O (stereo unspecified)	i
O=C(CCCc1c[nH]c2ccccc12)OCn1nnc2ccccc2c1=O	i
C=C(C)CNC(=S)N/N=C(\C)c1ccc(C)o1	i
CC(NS(=O)(=O)c1ccc(F)c(F)c1)C12CC3CC(CC(C3)C1)C2 (stereo unspecified)	i
C=CCOC(=O)C1=C(C)Nc2nc(SCC(C)C)[nH]c(=O)c2C1c1cccs1 (stereo unspecified)	i
Clc1cccc(NN=C2c3ccccc3-c3ccccc32)c1	+
Brc1ccccc1C=C(c1nc2ccccc2s1)c1nc2ccccc2s1	i
O=S1(=O)CC/C(=N/Nc2ccc(Cl)cc2)c2cc(F)ccc21	+
CNS(=O)(=O)c1ccc(/C(C)=N/Nc2cc(C)c3cc(C)cc(C)c3n2)cc1	+
O=S(=O)(Nc1ccc2c(c1)CCC2)c1ccc(Br)cc1	+
COc1ccc(-c2noc(CSc3nnc(-c4ccc(OC)c(OC)c4)o3)n2)cc1OC	i
C=CCNC(=S)N/N=C1\CCc2ccccc21	i
CN(C)CCNC1CCS(=O)(=O)C1 (stereo unspecified)	i
Fc1ccc(C=Nc2ccc(OC(F)(F)C(F)F)c(N=Cc3ccc(F)c(F)c3)c2)cc1F	i
c1ccc(C2=NN3C(C2)c2ccccc2OC32CCCCC2)cc1 (stereo unspecified)	i
Cc1nc(N)sc1N=Nc1ccc(Br)cc1	+
C(=N\Nc1ccc(N2CCOCC2)nn1)/C1=C(N2CCOCC2)C(=C/c2ccccc2)/CC1	i
CN=c1scc(-c2ccccc2F)n1/N=C/c1ccccc1	i
O=[N+]([O-])c1ccc(N2CCN(CCO)CC2)cc1SCCO	i
O=P1(NNC(=S)NCc2ccccc2)C=C(c2ccccc2)OC(c2ccccc2)=C1	i
O=[N+]([O-])c1ccc(N=Nc2ccc(N(CCO)CC(F)(F)C(F)F)cc2)c(Cl)c1	+
Cc1nn(-c2ccccc2)c2c1P(=S)(Nc1ccc([N+](=O)[O-])cc1)/C(=C1/N(C)c3ccccc3C1(C)C)C=N2 (stereo unspecified)	i
SMILES	PL biosyn Enam
CN(C)c1ccc(N=Nc2ccc(SC(F)(F)F)cc2[N+](=O)[O-])cc1	i
O=C(O)CCc1ccc(-c2cccs2)n1CC(=O)O	i
S=C(N/N=C1\CC2CC=CC12)NC1CCCCC1 (stereo unspecified)	i
CCCCOC1(c2ccc(C)cc2)NC(=S)NN=C1c1ccc(C)cc1 (stereo unspecified)	i
CCN(CC)S(=O)(=O)c1ccc(N=Nc2sc(N)nc2C)cc1	i
CCN1C(=Cc2cc(C)[n+](CCO)c(C)c2)Sc2ccccc21	i
O=C(C1=C2SC=C(c3ccccc3)N2CCCC1)c1ccc2c(c1)S(=O)(=O)c1ccccc1C2=O	i
CN1/C(=C\C=N\N=C2c3ccccc3-c3ccccc32)C(C)(C)c2ccccc21	+
Clc1ccccc1/C=C1\CCCC2=C1Nc1ncnn1C2c1ccccc1Cl (stereo unspecified)	i
C=CCNC(=S)N/N=C1\CCS(=O)(=O)c2ccccc21	i
O=[N+]([O-])c1ccc(N2CCNCC2)c(S(=O)(=O)N2CCOCC2)c1	i
O=C(C[N+]12CC[N+](CC(=O)N3CCOCC3)(CC1)CC2)N1CCOCC1	i
O=C(OC1CCOC1=O)c1c(Cl)ccc(Cl)c1Cl (stereo unspecified)	i
Oc1[nH]c2ccc(Br)cc2c1N=Nc1ccccn1	i
